Measured values as given in PubChem BioAssay (NCATS).
Records with an inconclusive call do not appear. Active and inactive are the calls of the source. Calls come from the whole dose curve; as a rule, active = well fitted inhibition curve with a large enough effect in the main read-out, with a control signal flat (not every such curve was filed as active); inconclusive = small, poorly fitted or top-dose-only effect, or effect the other way, or a change in a side signal; inactive = no such curve, though single readings can be large or run the other way.

Assay: Nrf2 qHTS screen for inhibitors: Validation (AID 493153)
Settings: A549 ARE-Fluc reporter, 18-24 h; Potency: luciferase luminescence; viability change: measured here: cytotoxicity max response; luciferase luminescence, at 46.1 µM (top of the series)
Summary of the method: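 Concentration-response on A549 ARE_Fluc reporter cells exposed 18-24 h at 37 C, 5% CO2. Cytotoxicity read first by CellTiter-Fluor fluorescence (Ex 405/Em 525), then Nrf2 inhibition by BugLite luminescence after 15 min.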
Potency is the fitted concentration of half-maximal effect.

SMILES	Potency	viability change
CCCC[N+]1(C)C2CC(OC(=O)[C@H](CO)c3ccccc3)CC1C1OC12 (stereo not given in full)	inactive	-6.93%
CC(N)Cc1c[nH]c2ccc(O)cc12 (stereo not given)	inactive	-2.01%
O=c1c2ccccc2[se]n1-c1ccccc1	inactive	3.13%
c1ccc2cc(CC3=NCCN3)ccc2c1	inactive	-5.88%
OCc1cnc[nH]1	inactive	1.78%
CC(C)NP(=O)(NC(C)C)OP(=O)(NC(C)C)NC(C)C	inactive	0.686%
C=CCN(C1=NCCN1)c1c(Cl)cccc1Cl	inactive	-5.34%
C[N+]1(C)CCc2cc3c(cc2[C@H]1[C@@H]1OC(=O)c2c1ccc1c2OCO1)OCO3	inactive	-0.563%
COc1ccc(CNC(=O)/C=C/c2ccc3[nH]cc(CCN(C)C)c3c2)cc1	inactive	-0.218%
CO[C@H]1CC=C2CCN3CCC4=C(CC(=O)OC4)[C@]23C1	inactive	-2.68%
CCCCCCCCCCCCCC(=O)O[C@@H]1[C@@H](C)[C@@]2(O)[C@@H](C=C(CO)C[C@@]3(O)C(=O)C(C)=C[C@@H]23)C2C(C)(C)[C@@]21OC(C)=O (stereo not given in full)	inactive	-19.6%
Oc1ccc2c3c1O[C@H]1c4[nH]c5ccccc5c4C[C@@]4(O)C(C2)N(CC2CC2)CCC314 (stereo not given in full)	inactive	-8.87%
C[N+](C)(C)CC#CCOC(=O)Nc1cccc(Cl)c1	inactive	-2.28%
Oc1ccc2c3c1O[C@H]1c4oc5ccccc5c4C[C@@]4(O)C(C2)N(CC2CC2)CCC314 (stereo not given in full)	inactive	-2.78%
CN1CCC(c2c[nH]c3ccc(O)cc23)CC1	inactive	-1.47%
COC(=O)N1CCN(C(=O)Cc2ccc(Cl)c(Cl)c2)C(CN2CCCC2)C1 (stereo not given)	inactive	0.492%
COc1ccc2c(c1)C13CCCCC1C(C2)N(C)CC3 (stereo not given)	inactive	4.34%
C[C@]12Cc3cn4c(nc3C=C1CCC1C2CC[C@@]2(C)[C@H]1CC[C@@]2(O)C#N)nc1ccccc14 (stereo not given in full)	13 µM (active)	-1.99%
CCCn1c(=O)c2[nH]c(C3CCCC3)nc2n(CCCOC(=O)c2ccc(S(=O)(=O)F)cc2)c1=O	inactive	-2.37%
Cc1cc([C@@H]2CCCN2C)on1	inactive	4.53%
N=C(N)c1ccc(CS(=O)(=O)F)cc1	inactive	-1.04%
C[N+]1(C)CCOC(O)(c2ccc(-c3ccc(C4(O)C[N+](C)(C)CCO4)cc3)cc2)C1 (stereo not given)	inactive	-1.71%
C[N+]1(C)C2CCC1CC(OC(=O)c1c[nH]c3ccccc13)C2 (stereo not given)	inactive	2.15%
NC(N)=Nc1ccc2[nH]c3c(c2c1)C[C@@]1(O)[C@H]2Cc4ccc(O)c5c4[C@@]1(CCN2CC1CC1)[C@H]3O5	inactive	4.74%
Nc1ccc(CCN2CCN(c3cccc(C(F)(F)F)c3)CC2)cc1	inactive	0.0372%
Cc1[nH]c2ccc(O)cc2c1CCN	inactive	-7.71%
C=CCN1CC[C@]23c4c5ccc(O)c4O[C@H]2/C(=N/NC(=O)c2ccccc2)CC[C@@]3(O)[C@H]1C5	inactive	7.77%
C[C@@H]1O[C@H](C[N+](C)(C)C)CS1	inactive	8.63%
CC(N)Cc1c[nH]c2ccc(OCc3cccs3)cc12 (stereo not given)	inactive	-4.81%
NC(C(=O)O)c1cc(=O)[nH]o1 (stereo not given)	inactive	-7.19%
